Active and inactive are the calls of the source. Unless noted, the rule behind the calls is not given here.
Assays:
[1] = compound effects on lung adenocarcinoma cell viability – A549, calcein-AM fluorescence, 48 h, basal, profiling panel (AID 1162); conditions: higher = more signal; note: test concentration not given here
[2] = compound effects on differentiated 3T3-L1 adipocyte viability – cell-based, 3T3-L1 adipocytes, calcein-AM fluorescence, 48 h, basal, profiling panel (AID 1163); conditions: 3T3-L1 adipocytes viability, higher = more signal; note: test concentration not given here
[3] = compound effects on hepatocellular carcinoma cell viability – HepG2, calcein-AM fluorescence, 48 h, basal, profiling panel (AID 1164); conditions: higher = more signal; note: test concentration not given here
[4] = compound effects on multiple myeloma cell viability – MM1S, calcein-AM fluorescence, 48 h, basal, profiling panel (AID 1165); conditions: higher = more signal; note: test concentration not given here
[5] = calcein-AM signal in unstimulated myeloma cells – cell-based, calcein-AM fluorescence, 48 h, PK04 Diversity Set, profiling panel (AID 1166); conditions: RPMI8226 myeloma viability, higher = more signal;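 note: cells grown under basal conditions without added stimulus; test concentration not given here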
[6] = JC-1 mitochondrial signal, unstimulated HepG2 cells – cell-based, JC-1 fluorescence, 24 h, 100 nL compound, profiling panel (AID 1167); conditions: HepG2 mitochondrial potential, higher = more signal; note: test concentration not given here
[7] = JC-1 mitochondrial signal, unstimulated adipocytes – cell-based, JC-1 fluorescence, 3T3-L1 adipocytes, 24 h, 100 nL compound, profiling panel (AID 1168); conditions: JC-1 mitochondrial fluorescence, higher = more signal, called active from +8 up or from −8 down; note: test concentration not given here
[8] = JC-1 mitochondrial signal, unstimulated myeloma cells – cell-based, JC-1 fluorescence, RPMI8226, 24 h, 100 nL compound, profiling panel (AID 1169); conditions: JC-1 mitochondrial potential fluorescence, higher = more signal; note: test concentration not given here
[9] = JC-1 mitochondrial signal, unstimulated MM1S myeloma – cell-based, JC-1 fluorescence, 24 h, 100 nL compound, profiling panel (AID 1170); conditions: MM1S mitochondrial potential, higher = more signal; note: test concentration not given here
[10] = resazurin metabolic signal in A549 cells – cell-based, resazurin fluorescence, 24 h, PK04 Diversity Set, profiling panel (AID 1171); conditions: A549 viability, higher = more signal, called active from +8 up or from −8 down; note: test concentration not given here
[11] = resazurin metabolic signal in HepG2 cells – cell-based, resazurin fluorescence, 24 h, PK04 Diversity Set, profiling panel (AID 1172); conditions: HepG2 viability, higher = more signal; note: test concentration not given here
[12] = budding yeast growth changes without added modifier – OD600, strain BY4716, 24 h, basal condition, primary screen (AID 1173); conditions: S. cerevisiae BY4716 growth, OD600, 24 h; higher = more signal, called active from +8 up or from −8 down
[13] = viability profiling in MM1S myeloma cells – cell-based, resazurin fluorescence, basal, 24 h, PK04 Diversity Set, profiling panel (AID 1174); conditions: higher = more signal, called active from +8 up or from −8 down; note: test concentration not given here
[14] = molecular target: Dihydroorotate dehydrogenase (quinone), mitochondrial (Plasmodium falciparum (isolate 3D7)) (UniProt Q08210); assay: inhibition of P. falciparum DHODH – biochemical, C-terminal His tag, absorbance 600 nm, primary screen (AID 1175); conditions: PfDHODH enzyme, DCIP absorbance 600 nm; higher = more signal, called active from +8 up or from −8 down;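 note: recombinant parasite enzyme with a five histidine tag at its C terminus; test concentration not given here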
Sequence of Dihydroorotate dehydrogenase (quinone), mitochondrial (Plasmodium falciparum (isolate 3D7)) (Q08210 whole entry, looked up): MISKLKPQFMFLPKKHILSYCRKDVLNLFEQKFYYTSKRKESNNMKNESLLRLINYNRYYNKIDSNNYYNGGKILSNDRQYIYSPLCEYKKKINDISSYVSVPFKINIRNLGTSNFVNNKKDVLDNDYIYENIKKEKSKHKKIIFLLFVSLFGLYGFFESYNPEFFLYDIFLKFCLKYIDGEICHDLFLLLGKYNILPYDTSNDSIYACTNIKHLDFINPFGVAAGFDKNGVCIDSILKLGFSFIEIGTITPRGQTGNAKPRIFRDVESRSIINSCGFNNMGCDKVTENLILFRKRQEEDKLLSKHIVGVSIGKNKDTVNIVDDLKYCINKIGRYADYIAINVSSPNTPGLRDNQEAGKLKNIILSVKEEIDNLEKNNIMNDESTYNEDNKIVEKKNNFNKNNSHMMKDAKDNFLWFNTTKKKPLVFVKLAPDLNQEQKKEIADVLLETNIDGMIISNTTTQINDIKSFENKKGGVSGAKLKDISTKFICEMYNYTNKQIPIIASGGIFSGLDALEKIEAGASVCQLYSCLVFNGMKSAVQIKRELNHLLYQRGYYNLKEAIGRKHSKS

[15] = inhibition of PAO1 biofilm formation – strain PAO1, LB-PBS medium, absorbance 600 nm, primary screen (AID 1176); note: test concentration not given here; conditions: P. aeruginosa PAO1 growth/biofilm, A600, 12 h; higher = more signal
[16] = growth modulation of vineyard yeast isolate – strain RM11-1a, OD600, basal, 24 h, primary screen (AID 1177);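 note: cultures grown under basal conditions with no added stressor; test concentration not given here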; conditions: S. cerevisiae RM11-1a growth, OD600, 24 h; higher = more signal, called active from +8 up or from −8 down
[17] = growth of efflux-deficient E. coli DRC39 – strain DRC39, OD650, 24 h, E. coli filamentation inducers, primary screen (AID 1178);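 note: growth measured as culture turbidity by optical density at 650 nm; test concentration not given here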; conditions: E. coli DRC39 acrAB, higher = more signal, called active from +8 up or from −8 down
[18] = growth of efflux-deficient E. coli DRC39 – strain DRC39, OD650, 48 h, E. coli filamentation inducers, primary screen (AID 1179);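 note: screen aims at cell division blockers that make cells filament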; conditions: E. coli DRC39 delta-acrAB growth, higher = more signal, called active from +8 up or from −8 down
[19] = viability profiling in RPMI8226 myeloma cells – cell-based, resazurin fluorescence, basal, 24 h, PK04 Diversity Set, profiling panel (AID 1180); conditions: higher = more signal;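 note: RPMI8826 multiple myeloma cell line at 5000 cells per well; test concentration not given here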
[20] = molecular target: E3 ubiquitin-protein ligase XIAP (Homo sapiens) (UniProt P98170); assay: small molecules binding XIAP protein – biophysical, small-molecule microarray, fluorescence 635 nm, primary screen (AID 1181); conditions: higher = more signal;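 note: score merges 667 nm emission and signal to noise over triplicate slides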
Sequence of E3 ubiquitin-protein ligase XIAP (Homo sapiens) (P98170 whole entry, looked up): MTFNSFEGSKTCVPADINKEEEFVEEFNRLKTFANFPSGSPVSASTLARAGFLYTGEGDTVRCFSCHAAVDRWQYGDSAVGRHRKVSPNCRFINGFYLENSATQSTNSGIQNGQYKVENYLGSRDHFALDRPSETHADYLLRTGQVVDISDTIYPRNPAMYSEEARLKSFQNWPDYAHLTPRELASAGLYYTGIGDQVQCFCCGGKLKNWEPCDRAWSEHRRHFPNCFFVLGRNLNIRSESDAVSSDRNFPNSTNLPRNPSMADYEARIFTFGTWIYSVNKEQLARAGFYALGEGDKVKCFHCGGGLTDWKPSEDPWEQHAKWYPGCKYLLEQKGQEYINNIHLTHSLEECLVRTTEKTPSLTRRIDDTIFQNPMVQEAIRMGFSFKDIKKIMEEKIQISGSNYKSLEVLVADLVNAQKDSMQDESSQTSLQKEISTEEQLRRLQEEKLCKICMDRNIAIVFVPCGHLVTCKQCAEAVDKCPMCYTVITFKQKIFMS

SMILES	z-score [1]	z-score [2]	z-score [3]	z-score [4]	z-score [5]	z-score [6]	z-score [7]	z-score [8]	z-score [9]	z-score [10]	z-score [11]	z-score [12]	z-score [13]	composite z-score [14]	z-score [15]	z-score [16]	z-score [17]	z-score [18]	z-score [19]	composite z-score [20]
COC(=O)C1=CC(CCCO)=CC(c2ccc(CN3CCCC3)cc2)N(Cc2cccc(OC(F)(F)F)c2)C=C1C(=O)OC (stereo not given)	0.589	-0.0684	1.34	1.04	-0.413	3.57	0.395 (inactive)	0.121	0.593	-1.16 (inactive)	-0.721	-1.54 (inactive)	-0.728 (inactive)	-2.65 (inactive)	-0.407 (inactive)	-0.287 (inactive)	0.509 (inactive)	0.701 (inactive)	-0.529	0.166
COc1ccc(CCNC(=O)[C@@]2(c3ccc([N+](=O)[O-])cc3)CC(=O)N(C3CCCCC3)[C@@H]2c2ccc(CO)cc2)cc1	2.41	0.414	1.12	0.547	0.841	2.85	-0.171 (inactive)	0.562	0.954	1.28 (inactive)	0.159	-0.0229 (inactive)	-0.881 (inactive)	0.395 (inactive)	-0.342 (inactive)	1.14 (inactive)	0.914 (inactive)	0.686 (inactive)	0.556	-0.0333
COc1ccc([C@H]2OC[C@@H]3C[C@H](Cc4ccccc4)C(=O)N32)cc1	-0.799	-0.835	-0.459	0.191	-0.598	-0.703	0.0558 (inactive)	0.00274	-0.393	-0.116 (inactive)	-0.195	-3.69 (inactive)	0.229 (inactive)	-0.0327 (inactive)	-0.145 (inactive)	0.248 (inactive)	-0.278 (inactive)	-0.818 (inactive)	-0.627	-0.152
CC(CO)N1C(=O)[C@]2(C)C3C(=O)OCCC/C=C\[C@H]3OC23C=CCN(c2ccc(Cl)cc2)C(=O)[C@@H]13 (stereo not given in full)	0.592	-0.329	0.94	1.77	0.202	1.19	0.204 (inactive)	-0.765	-0.302	-0.0794 (inactive)	-0.342	0.317 (inactive)	0.28 (inactive)	-0.924 (inactive)	-0.264 (inactive)	-0.354 (inactive)	0.351 (inactive)	0.779 (inactive)	0.499	0.834
C=CCN1Cc2ccccc2[C@@H]2OC(c3ccc(OCCCO)cc3)=N[C@]2(CC=C)C1=O	-0.546	1.44	0.274	-2.62	-2.83	0.752	0.0517 (inactive)	-1.09	0.278	0.0576 (inactive)	0.151	-1.94 (inactive)	0.0504 (inactive)	-0.0817 (inactive)	0.314 (inactive)	-0.0316 (inactive)	0.997 (inactive)	0.64 (inactive)	-0.747	0.247
CC(C)c1ccc(NN2C(C(O)c3ccc(C#N)cc3)C=CC3C(=O)N(c4ccccc4)C(=O)C32)cc1 (stereo not given)	-0.0204	-0.708	-0.21	-0.303	-0.0634	-1.22	-0.662 (inactive)	0.629	0.179	-1.28 (inactive)	-2	-1.67 (inactive)	-1.26 (inactive)	-0.0438 (inactive)	1.94 (inactive)	1.15 (inactive)	-0.526 (inactive)	-0.926 (inactive)	-1.48	-0.152
COc1ccc([Si](C)(C)[C@@H]2[C@@H](CCO)O[C@]3(C(=O)N(Cc4cccc(NC(=O)[C@H](C)O)c4)c4ccccc43)[C@H]2C)cc1	-3.78	-0.578	-4.53	-2.88	-4.36	-1.37	1.5 (inactive)	-1.06	-2.24	-5.11 (inactive)	-5.97	0.728 (inactive)	-9.06 (active)	0.554 (inactive)	1.25 (inactive)	4.9 (inactive)	0.0065 (inactive)	-0.811 (inactive)	-6.22	0.0479
CCOC(=O)C1=CC[C@@H](c2ccccc2)N(S(=O)(=O)c2ccc(C)cc2)[C@H]1c1ccccc1	-0.84	-1.5	-0.634	-1.79	0.229	1.61	-1.29 (inactive)	-1.04	-0.0355	1.44 (inactive)	-0.356	1.92 (inactive)	-0.564 (inactive)	1.03 (inactive)	0.85 (inactive)	1.75 (inactive)	-0.544 (inactive)	-0.244 (inactive)	-1.33	0.0512
Cc1ccc(S[C@]2(C(=O)NCCN3CCOCC3)CC(=O)N(Cc3ccccc3Cl)[C@@H]2c2ccc(CO)cc2I)cc1	0.932	-0.0217	0.995	-1.62	-3.01	1.53	-0.272 (inactive)	-0.151	-1.87	-0.817 (inactive)	0.466	-3.6 (inactive)	-2.72 (inactive)	-0.576 (inactive)	0.379 (inactive)	-1.66 (inactive)	0.392 (inactive)	0.475 (inactive)	-1.7	-0.259
CC1=C2[C@@H](CCc3ccccc3)OB(O)C[C@@H]2[C@@H]2C(=O)N(C)C(=O)[C@@H]2C1	-0.0116	0.417	-0.21	-2.12	0.339	-1.18	-0.467 (inactive)	-0.519	-0.423	0.0857 (inactive)	0.157	-2.36 (inactive)	-0.313 (inactive)	-0.628 (inactive)	0.212 (inactive)	0.154 (inactive)	0.672 (inactive)	0.561 (inactive)	-0.265	-0.239
CCC#CCN(Cc1ccccc1Br)[C@H](/C=C/C1CC1)[C@@H](O)Cc1ccccc1	-0.382	0.929	-0.713	-2.23	-3.31	-1.28	-0.611 (inactive)	-0.774	-1.39	2.76 (inactive)	2.23	-3.06 (inactive)	1.93 (inactive)	-0.769 (inactive)	0.686 (inactive)	-2.7 (inactive)	1.96 (inactive)	0.706 (inactive)	0.329	-0.144
NCCCCCNC(=O)[C@H]1C[C@H]2C(=O)N3CCC[C@H]3C(=O)N2[C@H]1c1cccc(OCCO)c1	-0.173	0.101	-0.816	-1.53	-0.881	0.37	0.13 (inactive)	0.113	-0.503	-0.845 (inactive)	-1.25	-0.0559 (inactive)	-0.02 (inactive)	0.322 (inactive)	-0.252 (inactive)	-0.132 (inactive)	-0.658 (inactive)	-1.33 (inactive)	-0.29	0.256
COc1ccc([Si](C)(C)[C@@H]2[C@@H](CCO)O[C@]3(C(=O)N(Cc4ccccc4)c4ccc(NC(=O)[C@H](C)O)cc43)[C@H]2C)cc1	-2.21	0.641	-4.61	-2.62	-4.3	-2.7	-0.241 (inactive)	-0.972	-2.15	-3.3 (inactive)	-4.57	2.31 (inactive)	-6.39 (inactive)	-0.347 (inactive)	1.45 (inactive)	5.11 (inactive)	0.912 (inactive)	0.477 (inactive)	-6.12	0.157
COC(=O)[C@@]1(Cc2ccc(OC)cc2)[C@H]2c3cc(C(=O)N(C)C)n(Cc4ccc(OC(F)(F)F)cc4)c3C[C@H]2CN1C(=O)c1ccccc1	-1.34	-0.306	-0.77	-3.39	-4.11	-2.18	-0.922 (inactive)	-0.791	-2.79	-1.36 (inactive)	-0.409	0.633 (inactive)	-6.89 (inactive)	0.546 (inactive)	0.619 (inactive)	1.63 (inactive)	-0.728 (inactive)	-0.804 (inactive)	-3.56	0.422
CC[C@@H]1O[Si](C(C)C)(C(C)C)c2c1cc(-c1cc(C)c(OC)c(C)c1)nc2-c1ccc(Oc2ccccc2)cc1	-0.472	-0.25	-0.601	0.287	-0.388	-0.557	0.202 (inactive)	0.756	0.207	1.69 (inactive)	1.41	-0.122 (inactive)	0.722 (inactive)	-0.148 (inactive)	-0.783 (inactive)	-0.0894 (inactive)	0.48 (inactive)	0.424 (inactive)	0.51	0.113
COc1cccc(C)c1NC(=O)O[C@H]1[C@H](OC(=O)Nc2ccc3c(c2)OCO3)[C@@H](OC(=O)Nc2ccc3c(c2)OCO3)[C@@H](OC)O[C@@H]1CO	-0.551	-0.271	-1.28	-2.27	-0.815	-0.445	0.925 (inactive)	-0.863	-0.0492	-0.315 (inactive)	-0.808	1.21 (inactive)	-1.06 (inactive)	-0.191 (inactive)	3.29 (inactive)	2.4 (inactive)	1.5 (inactive)	-0.1 (inactive)	-0.939	0.196
NC(=O)[C@H]1[C@@H]2C(=O)O[C@@H](c3ccccc3)[C@@H](c3ccccc3)N2[C@@H](c2ccc(OCCO)cc2)[C@]12C(=O)Nc1ccc(C#CCCO)cc12	0.0067	0.272	0.456	0.227	0.167	-0.202	-0.383 (inactive)	-0.398	-1.18	-0.0196 (inactive)	-0.0423	0.704 (inactive)	-0.245 (inactive)	-0.624 (inactive)	0.35 (inactive)	1.78 (inactive)	-0.0157 (inactive)	0.0992 (inactive)	-0.169	-0.0884
CCOC(=O)C1=C[C@@H](C(C)(C)C)N(S(=O)(=O)c2ccc(C)cc2)[C@H]1c1cccc2ccccc12	-1.35	-0.15	-1.62	-0.205	-2.97	3.37	0.348 (inactive)	-0.919	-0.541	0.828 (inactive)	-0.433	3.26 (inactive)	-0.835 (inactive)	0.716 (inactive)	0.312 (inactive)	3.01 (inactive)	-0.624 (inactive)	-0.511 (inactive)	-2.66	0.307

Source: PubChem BioAssay
